The source made the active and inactive calls. How the source made its calls: active means hit-call score of the fitted dose curve at least 0.9, where 1 is the maximum; inactive means score below 0.9.
The compounds below were run on CD40, CD40 (gene 958) (assay: BSK_SAg_CD40: BioMAP Diversity Plus: SAg Assay for CD40 Biomarker Activity (AID 2283088)). Conditions: primary human HUVEC with PBMC; actives raise or lower the signal.
Experimental: BSK_SAg is a cell-based, multiplexed-readout assay that uses umbilical vein endothelium and peripheral blood mononuclear cells, a human vascular primary cell co-culture, with measurements taken at 24 hours after chemical dosing in a 96-well plate.BSK_SAg_CD40 is one of 10 assay component(s) measured or calculated from the BSK_SAg assay. It is designed to make measurements of enzyme-linked immunosorbent assay, a form of binding reporter, as detected with fluorescence intensity signals by Enzyme-linked immunosorbent assay technology.Data from the assay component BSK_SAg_CD40 was analyzed into 1 assay endpoint. This assay endpoint, BSK_SAg_CD40, was analyzed with bidirectional fitting relative to DMSO as the negative control and baseline of activity. Using a type of binding reporter, gain or loss-of-signal activity can be used to understand changes in the signaling as they relate to the gene CD40. Furthermore, this assay endpoint can be referred to as a primary readout, because this assay has produced multiple assay endpoints where this one serves a signaling function. To generalize the intended target to other relatable targets, this assay endpoint is annotated to the cytokine intended target family, where the subfamily is inflammatory factor.
The levels of cell surface (or secreted, indicated by the prefix "s") biomarker endpoints were measured by ELISA. Overt cytotoxicity to cells in confluent adherent cultures (all systems other than the BT system) was assessed by measuring total protein levels using sulforhodamine B (SRB) staining in parallel cultures at the time of biomarker measurements, indicated as SRB endpoints. For proliferation assays for adherent cell types, individual cell types are cultured at sub-confluence and relative cell numbers quantified by SRB staining at time points optimized for each system (48 h: 3C and CASM3C systems; 72 h: BT and HDF3CGF systems; 96 h: SAg system). SRB was performed by staining cells with 0.1% SRB after fixation with 10% TCA and reading wells at 560 nm.Viability and proliferation of PBMC (T cells) was quantified by Alamar Blue reduction for the SAg and BT systems. For PBMC viability (referred to as PBMC Cytotoxicity within the assay endpoint names), cells were plated (75,000/well in a 96-well plate) and then chemical samples added for 1 h before addition of activators, SEB and TSST-1 (20 ng/mL final concentration each). Cells were incubated for 90 h. Then, Alamar Blue (20 uL/well) (Invitrogen, Cat DAL1100) was added for 6 h, and the plates were read with a fluorescence microplate reader at 546/580 nm (excitation/emission). For PBMC proliferation, cells were plated and activated as above but incubated for only 16 h prior to addition of Alamar Blue. Plates were read after 6 h.
For `Nc1nc(Cl)nc2c1ncn2[C@H]1C[C@H](O)[C@@H](CO)O1`, the AC50 was 1.6 µM (active).
With `O=Cc1ccccc1C=O` the outcome was “inactive”.
For `COc1ccc(OC(F)(F)F)cc1CN[C@H]1CCCN[C@H]1c1ccccc1`, the outcome was “inactive”.
With `COc1ccc(C(=O)Nc2nc3ccccc3c(NCc3ccccc3)c2C#N)cc1` the outcome was “inactive”.
For `Cc1cn([C@H]2C=C[C@@H](CO)O2)c(=O)[nH]c1=O`, the outcome was “inactive”.
With `Nc1nc(=S)c2[nH]cnc2[nH]1` the outcome was “inactive”.
In the case of `O=C1O[C@H]([C@H](O)CO)C(O)=C1O`, the outcome is reported as “inactive”.
With `CN(C)C(=O)NC1(c2ccccc2)CCN(CC[C@@]2(c3ccc(F)c(F)c3)CN(C(=O)c3ccccc3)CCO2)CC1` the outcome was “inactive”.
In the case of `CCCCCCCCCCCCCCCCO`, the outcome is reported as “inactive”.
`CC1=C(C)S(=O)(=O)CCS1(=O)=O` was tested, and the outcome was “inactive”.
In the case of `C=CCc1ccc(OC)c(OC)c1`, the outcome is reported as “inactive”.
In the case of `O=C(N[C@@H](c1ccccc1)[C@@H]1CCCCN1)c1cccc(C(F)(F)F)c1Cl`, the AC50 is reported as 20 µM (active).
With `CCCC(=O)O` the outcome was “inactive”.
`COC(=O)CCC(=O)OC` was tested, and the outcome was “inactive”.
In the case of `O=C(O)c1[nH]n(-c2ccc(S(=O)(=O)O)cc2)c(=O)c1N=Nc1ccc(S(=O)(=O)O)cc1`, the outcome is reported as “inactive”.
`CCOCCOCCO` was tested, and the outcome was “inactive”.
For `O=C(O)CC(O)(CC(=O)O)C(=O)O`, the outcome was “inactive”.
With `CCCCCCCCCCCCCCOS(=O)(=O)O` the outcome was “inactive”.
With `CCCCCCCCCC[N+](C)(C)[O-]` the outcome was “inactive”.
With `CC(C)c1cccc(C(C)C)c1` the outcome was “inactive”.
With `CC(COCC(C)OC(=O)c1ccccc1)OC(=O)c1ccccc1` (stereo not given) the outcome was “inactive”.
For `O=C1CCCCC1`, the outcome was “inactive”.
For `Cc1ccc(-c2cc(C(F)(F)F)nn2-c2ccc(S(N)(=O)=O)cc2)cc1`, the AC50 was 27.3 µM (active).
With `CCCC[C@H]1CN(CC2CCOCC2)C(=O)OC12CCN(C1(C)CCN(C(=O)c3c(C)ncnc3C)CC1)CC2` the outcome was “inactive”.
With `CC(N)=O` the outcome was “inactive”.
`COC(=O)[C@H]1[C@H]2C[C@@H]3c4[nH]c5cc(OC)ccc5c4CCN3C[C@H]2C[C@@H](OC(=O)c2cc(OC)c(OC)c(OC)c2)[C@@H]1OC` was tested, and the AC50 was 26.6 µM (active).
`C=CCCCCCCCCCCCC` was tested, and the outcome was “inactive”.
In the case of `NC1CCCCC1`, the outcome is reported as “inactive”.
`CN(C)C(=O)NC1(c2ccccc2)CCN(CCC[C@]2(c3ccc(Cl)c(Cl)c3)CCCN(C(=O)c3ccccc3)C2)CC1` was tested, and the outcome was “inactive”.
`CC(C)(C)c1ccccc1` was tested, and the outcome was “inactive”.
For `CO[C@@H]1COCC[C@@H]1N[C@@H]1CC[C@@](C(=O)N2CCc3ncc(C(F)(F)F)cc3C2)(C(C)C)C1`, the outcome was “inactive”.
With `O=C1NC(=O)C(c2ccccc2)(c2ccccc2)N1` the outcome was “inactive”.
`CC(=O)[C@@]1(O)CC[C@H]2[C@@H]3CCC4=CC(=O)CC[C@]4(C)[C@H]3CC[C@@]21C` was tested, and the outcome was “inactive”.
For `CCc1cc(C2=C(C(=O)O)N(c3ccccc3C(F)(F)F)S(=O)(=O)c3ccccc32)cc2c1OCO2`, the outcome was “inactive”.
With `CCCCCCC(C=O)=Cc1ccccc1` the AC50 was 32 µM (active).
In the case of `Cn1cnc2c1c(=O)[nH]c(=O)n2C`, the outcome is reported as “inactive”.
With `CC(C)(O)c1ccc(CNC(=O)c2cccnc2Oc2ccc(F)cc2)cc1` the outcome was “inactive”.
`O=C1c2c(O)cccc2Cc2cccc(O)c21` was tested, and the outcome was “inactive”.
For `OCC(O)CO`, the outcome was “inactive”.
With `O=C(Oc1ccccc1)c1cccc(C(=O)Oc2ccccc2)c1` the outcome was “inactive”.
